The molecules below were run against Glucose transporter (Leishmania mexicana) (UniProt O61059) (assay: ST_JUDE_LEISH: Cytotoxicity at 2uM final concentration against transgenic Leishmania Mexicana promastigotes LmGT2 that are glucose transport deficient and complemented with the L. Mexicana glucose transporter 2. Activity is measured by DNA content using SYBR green in vitro).
Type: functional

Which inhibition does the source give for `CC(C(=O)NC1CCN(c2ccnc(Nc3ccc(F)cc3)n2)C1)c1ccc(Cl)cc1` (stereo not given) here?
The inhibition was 2.7%.

For `O=[N+]([O-])c1cccc(CNCC2CCN(Cc3ccc(O)cc3)CC2)c1`, which inhibition is on record?
Its inhibition is 2.59%.

`O=[N+]([O-])c1cccc(CNC2CCN(Cc3ccc(Cl)c(Cl)c3)CC2)c1` was tested. Which inhibition did it give?
The inhibition was 7.35%.

How did the inhibition turn out when `COc1ccc(CNCc2cccc(-c3ccc(-c4nc5cccc(C)c5[nH]4)cc3)c2)cc1` was run?
Its inhibition is 7.5%.

How did the inhibition turn out when `Cc1nc(Nc2ccc(C)c(Cl)c2)c2c(C)noc2n1` was run?
Its inhibition is 4.71%.

With `Cc1ccnc(NC(c2cccc(Cl)c2Cl)c2ccc3cccnc3c2O)c1` (stereo not given) as the molecule, how does the inhibition read?
Its inhibition is -0.63%.

Which inhibition does the source give for `CCCCOP(=O)(OCCCC)C(=Cc1ccc(O)c2ccccc12)P(=O)(OCCCC)OCCCC` here?
Its inhibition is 5.24%.

With `CCCCCC(=O)NCC(NCCCNc1cc(=O)c2ccccc2[nH]1)c1cc(Br)cc(Br)c1` (stereo not given) as the molecule, how does the inhibition read?
The inhibition was 5.39%.

How did the inhibition turn out when `FC(F)(F)c1ccc2[nH]ccc(=NN=Cc3cccnc3)c2c1` was run?
The inhibition was 5.22%.

For `CC(Cc1ccc(COc2ccc(CC(CO)NCCc3cccc(Cl)c3)cc2)cc1)NCCc1cccc(Cl)c1` (stereo not given), which inhibition is on record?
The inhibition was 69.3%.

How did the inhibition turn out when `O=C(N[C@@H](Cc1ccccc1)C(=O)NC1CCCCCC1)c1ccc(O)c(-c2cccc(C(F)(F)F)c2)c1` was run?
The inhibition was 0.57%.

Which inhibition does the source give for `O=C(NC(c1ccc(Cl)cc1)c1ccc2cccnc2c1O)c1ccccc1` (stereo not given) here?
The inhibition was -2.91%.

`CCCCNC(=O)c1cc(CNC2CCCCC2)ccc1-c1cccc(CNCc2ccc(-c3ccccc3)cc2)c1` was tested. Which inhibition did it give?
Its inhibition is 2.67%.

Which inhibition does the source give for `Cn1cccc1C(=O)C(=O)Nc1cccc(-c2ccc(-c3nc4cc(C(F)(F)F)ccc4[nH]3)cc2)c1` here?
The inhibition was -0.4%.

Which inhibition does the source give for `CC[C@H](NC(=O)c1c(CN2CCC(N3CCCCC3)CC2)c(-c2ccccc2)nc2cc(O)ccc12)c1ccccc1` here?
Its inhibition is 1.08%.

— ChEMBL document CHEMBL3433997, “St. Jude Leishmania screening dataset” (2016)
